# According to ChEMBL document CHEMBL3988442, “University of Dundee, Small-Polar-MMV Screening Library” (2021):
# For part of these data: Potency and affinity values are given separately.
# How the values were obtained:
# Set-up in all cases: scale not given: direction of the effect not stated beside the values
# [1] = target: Protein translocase subunit SecA (Escherichia coli (strain K12)) (UniProt P10408); assay: Assay to Identify E. coli SecA ATPase Inhibitors; format: functional; settings: 30 µM
# [2] = target: T1, Ubiquitin-activating enzyme e1, putative (Leishmania donovani (strain BPK282A1)) (UniProt E9BSI1); assay: Leishmania donovani Ubiquitin Activating Enzyme (LdE1); format: functional; settings: 30 µM
# T1 sequence (whole entry): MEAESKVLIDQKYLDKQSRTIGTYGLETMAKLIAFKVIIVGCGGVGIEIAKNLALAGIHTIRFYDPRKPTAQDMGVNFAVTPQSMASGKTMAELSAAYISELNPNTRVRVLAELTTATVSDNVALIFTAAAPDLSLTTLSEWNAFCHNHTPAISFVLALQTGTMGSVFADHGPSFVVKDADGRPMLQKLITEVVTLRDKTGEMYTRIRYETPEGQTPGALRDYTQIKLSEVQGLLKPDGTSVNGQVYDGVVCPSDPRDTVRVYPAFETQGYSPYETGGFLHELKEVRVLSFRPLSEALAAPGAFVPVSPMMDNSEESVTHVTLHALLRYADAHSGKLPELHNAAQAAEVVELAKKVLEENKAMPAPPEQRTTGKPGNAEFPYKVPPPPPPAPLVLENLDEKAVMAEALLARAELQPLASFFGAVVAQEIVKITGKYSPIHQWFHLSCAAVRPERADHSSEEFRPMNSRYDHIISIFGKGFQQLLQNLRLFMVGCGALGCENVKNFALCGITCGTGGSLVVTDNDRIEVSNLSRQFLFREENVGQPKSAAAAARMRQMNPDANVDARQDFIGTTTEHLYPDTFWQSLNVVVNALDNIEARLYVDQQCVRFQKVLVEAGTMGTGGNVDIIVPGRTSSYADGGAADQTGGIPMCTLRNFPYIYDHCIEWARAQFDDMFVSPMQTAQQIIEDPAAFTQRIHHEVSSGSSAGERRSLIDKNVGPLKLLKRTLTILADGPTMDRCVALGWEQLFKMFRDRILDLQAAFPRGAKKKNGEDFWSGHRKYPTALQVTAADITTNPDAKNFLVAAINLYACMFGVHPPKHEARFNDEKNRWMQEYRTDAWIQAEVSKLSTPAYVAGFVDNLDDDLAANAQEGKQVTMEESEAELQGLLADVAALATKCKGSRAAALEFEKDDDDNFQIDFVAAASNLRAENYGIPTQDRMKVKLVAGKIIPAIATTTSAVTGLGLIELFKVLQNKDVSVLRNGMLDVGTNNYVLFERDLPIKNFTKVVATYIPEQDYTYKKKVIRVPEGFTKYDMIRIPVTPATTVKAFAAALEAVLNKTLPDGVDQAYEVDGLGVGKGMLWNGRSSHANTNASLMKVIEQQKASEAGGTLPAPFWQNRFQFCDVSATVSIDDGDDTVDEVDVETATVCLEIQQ
# [3] = target: AMP-activated protein kinase, AMPK (Homo sapiens) (UniProt P54646+O43741+P54619+Q9UGJ0+Q9Y478+Q13131+Q9UGI9); assay: AMP-dependent Kinase enzyme assay. An in vitro enzyme assay that detects ADP turnover that is directly proportional to AMPK activity. This uses naive AMPK that is activated during the assay with MK-8722; format: functional; settings: 30 µM
# [4] = target: Sialic acid-binding Ig-like lectin 9 (Homo sapiens) (UniProt Q9Y336); assay: Hs-Siglec9 ALPHAscreen SOP 20170721; settings: 10 µM
# [5] = tested on: Trypanosoma cruzi; assay: Trypanosoma cruzi phosphomannomutase and mannose-1-phosphate guanylyltransferase assay; format: functional; settings: 10 µM
# [6] = target: T2, Arginase-2, mitochondrial (Homo sapiens) (UniProt P78540); assay: in vitro enzyme assay to detect the production of urea directly proportional to the activity of Arginase II; format: functional; settings: 33.3 µM; further: in the data most compounds retested in dose-response had high values
# T2 sequence (whole entry): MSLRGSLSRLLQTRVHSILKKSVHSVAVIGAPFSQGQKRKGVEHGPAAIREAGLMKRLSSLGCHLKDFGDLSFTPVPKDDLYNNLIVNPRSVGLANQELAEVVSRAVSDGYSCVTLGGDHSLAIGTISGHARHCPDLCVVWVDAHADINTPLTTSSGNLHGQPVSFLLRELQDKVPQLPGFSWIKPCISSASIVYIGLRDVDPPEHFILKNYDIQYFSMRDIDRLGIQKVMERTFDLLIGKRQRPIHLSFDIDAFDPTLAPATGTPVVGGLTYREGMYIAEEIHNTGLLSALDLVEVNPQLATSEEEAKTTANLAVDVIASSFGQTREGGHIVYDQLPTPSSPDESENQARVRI
# [7] = target: T3, Proteasome subunit beta (Trypanosoma cruzi) (UniProt O96673); assay: Trypanosoma cruzi proteasome chymotrypsin-like activity (TcProtChymo) assay.; further: in the data most compounds retested in dose-response had high values; format: functional; settings: 9.37 µM
# T3 sequence (whole entry): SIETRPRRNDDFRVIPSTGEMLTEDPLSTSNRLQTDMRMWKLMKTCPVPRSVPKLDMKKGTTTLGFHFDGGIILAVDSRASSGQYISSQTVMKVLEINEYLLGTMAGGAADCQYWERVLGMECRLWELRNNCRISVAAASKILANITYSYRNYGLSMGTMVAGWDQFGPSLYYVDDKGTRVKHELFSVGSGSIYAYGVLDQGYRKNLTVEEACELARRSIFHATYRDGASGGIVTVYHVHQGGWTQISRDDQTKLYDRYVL
# [8] = species on record: Homo sapiens; assay: To identify inhibition of the IFN signalling (Jak-Stat) pathway via expression of an eGFP reporter gene under the control of an IFN-stimulated response element (ISRE) containing MxA promoter.; format: functional; settings: 30 µM
# [9] = target: T4, Tyrosyl-tRNA synthetase, putative (Trypanosoma cruzi (strain CL Brener)) (UniProt Q4DSP6); assay: Trypanosoma cruzi tyrosyl tRNA synthetase (TcYRS) _High Tyrosine SOP; format: functional; settings: 30 µM; further: in the data most compounds retested in dose-response had high values
# T4 sequence (whole entry): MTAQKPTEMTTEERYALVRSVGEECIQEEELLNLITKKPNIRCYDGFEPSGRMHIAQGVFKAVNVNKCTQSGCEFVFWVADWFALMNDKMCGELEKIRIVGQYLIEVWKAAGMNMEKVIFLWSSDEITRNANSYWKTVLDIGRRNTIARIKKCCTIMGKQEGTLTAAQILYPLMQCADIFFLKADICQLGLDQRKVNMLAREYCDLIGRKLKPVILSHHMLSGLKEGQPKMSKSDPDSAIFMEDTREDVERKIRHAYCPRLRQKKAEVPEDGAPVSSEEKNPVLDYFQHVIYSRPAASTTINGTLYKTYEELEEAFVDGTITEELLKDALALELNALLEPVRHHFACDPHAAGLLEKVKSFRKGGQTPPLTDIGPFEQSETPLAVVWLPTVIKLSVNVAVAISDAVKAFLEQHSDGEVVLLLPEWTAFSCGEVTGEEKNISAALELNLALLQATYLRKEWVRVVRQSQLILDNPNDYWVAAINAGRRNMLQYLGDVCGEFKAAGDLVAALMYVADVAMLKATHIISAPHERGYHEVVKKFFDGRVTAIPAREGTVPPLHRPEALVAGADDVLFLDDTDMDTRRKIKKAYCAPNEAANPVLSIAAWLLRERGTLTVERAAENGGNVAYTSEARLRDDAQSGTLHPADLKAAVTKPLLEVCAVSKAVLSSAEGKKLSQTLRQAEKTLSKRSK
# [10] = target: T4, Tyrosyl-tRNA synthetase, putative (Trypanosoma cruzi (strain CL Brener)); assay: Trypanosoma cruzi tyrosyl tRNA synthetase (TcYRS) SOP; format: functional; settings: 30 µM
# [11] = target: Chromo domain-containing protein 1 (Saccharomyces cerevisiae (strain ATCC 204508 / S288c) (Baker's yeast)) (UniProt P32657); assay: ScCHD-1 Enzyme Inhibition Assay; format: functional; settings: 30 µM; further: in the data most compounds retested in dose-response had high values
# Chain of Chromo domain-containing protein 1 (Saccharomyces cerevisiae (strain ATCC 204508 / S288c) (Baker's yeast)) (P32657 whole entry, the tested form may be a part): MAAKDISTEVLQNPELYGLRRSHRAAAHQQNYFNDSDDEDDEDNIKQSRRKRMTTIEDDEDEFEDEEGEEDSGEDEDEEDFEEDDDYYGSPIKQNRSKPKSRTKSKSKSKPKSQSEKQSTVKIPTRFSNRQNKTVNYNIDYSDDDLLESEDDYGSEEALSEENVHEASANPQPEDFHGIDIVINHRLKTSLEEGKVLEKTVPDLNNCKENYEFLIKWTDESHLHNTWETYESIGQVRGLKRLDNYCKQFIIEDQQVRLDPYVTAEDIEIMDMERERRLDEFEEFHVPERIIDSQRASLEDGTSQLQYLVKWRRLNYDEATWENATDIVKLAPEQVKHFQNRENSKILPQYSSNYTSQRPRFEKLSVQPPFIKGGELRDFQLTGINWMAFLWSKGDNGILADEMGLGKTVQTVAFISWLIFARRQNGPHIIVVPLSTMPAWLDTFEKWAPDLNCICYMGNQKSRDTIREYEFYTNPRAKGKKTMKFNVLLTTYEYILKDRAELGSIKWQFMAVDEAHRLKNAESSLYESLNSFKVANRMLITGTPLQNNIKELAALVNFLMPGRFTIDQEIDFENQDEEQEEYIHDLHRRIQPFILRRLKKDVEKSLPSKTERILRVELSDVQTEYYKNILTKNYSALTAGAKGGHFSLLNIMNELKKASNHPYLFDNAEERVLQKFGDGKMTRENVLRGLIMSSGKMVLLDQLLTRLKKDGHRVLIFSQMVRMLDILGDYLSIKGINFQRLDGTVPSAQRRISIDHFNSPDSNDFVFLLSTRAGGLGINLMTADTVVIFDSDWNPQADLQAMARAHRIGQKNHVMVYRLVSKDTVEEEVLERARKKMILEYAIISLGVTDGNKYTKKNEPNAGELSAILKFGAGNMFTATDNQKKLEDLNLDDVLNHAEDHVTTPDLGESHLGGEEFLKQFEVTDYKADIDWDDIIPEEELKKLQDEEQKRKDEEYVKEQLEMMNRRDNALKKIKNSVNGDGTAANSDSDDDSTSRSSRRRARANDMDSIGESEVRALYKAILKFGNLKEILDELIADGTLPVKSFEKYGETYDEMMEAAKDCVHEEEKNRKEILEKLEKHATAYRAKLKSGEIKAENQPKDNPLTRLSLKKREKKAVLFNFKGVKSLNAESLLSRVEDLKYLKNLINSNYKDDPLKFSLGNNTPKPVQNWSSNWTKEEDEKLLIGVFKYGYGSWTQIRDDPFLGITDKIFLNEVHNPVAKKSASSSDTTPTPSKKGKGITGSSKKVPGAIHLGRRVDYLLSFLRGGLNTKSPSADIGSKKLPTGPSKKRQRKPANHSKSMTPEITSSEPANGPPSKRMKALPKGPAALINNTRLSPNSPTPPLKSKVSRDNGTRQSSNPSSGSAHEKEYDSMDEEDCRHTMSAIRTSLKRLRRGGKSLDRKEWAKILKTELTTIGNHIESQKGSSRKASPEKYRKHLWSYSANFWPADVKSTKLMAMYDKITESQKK
# Chain of Protein translocase subunit SecA (Escherichia coli (strain K12)) (P10408 whole entry): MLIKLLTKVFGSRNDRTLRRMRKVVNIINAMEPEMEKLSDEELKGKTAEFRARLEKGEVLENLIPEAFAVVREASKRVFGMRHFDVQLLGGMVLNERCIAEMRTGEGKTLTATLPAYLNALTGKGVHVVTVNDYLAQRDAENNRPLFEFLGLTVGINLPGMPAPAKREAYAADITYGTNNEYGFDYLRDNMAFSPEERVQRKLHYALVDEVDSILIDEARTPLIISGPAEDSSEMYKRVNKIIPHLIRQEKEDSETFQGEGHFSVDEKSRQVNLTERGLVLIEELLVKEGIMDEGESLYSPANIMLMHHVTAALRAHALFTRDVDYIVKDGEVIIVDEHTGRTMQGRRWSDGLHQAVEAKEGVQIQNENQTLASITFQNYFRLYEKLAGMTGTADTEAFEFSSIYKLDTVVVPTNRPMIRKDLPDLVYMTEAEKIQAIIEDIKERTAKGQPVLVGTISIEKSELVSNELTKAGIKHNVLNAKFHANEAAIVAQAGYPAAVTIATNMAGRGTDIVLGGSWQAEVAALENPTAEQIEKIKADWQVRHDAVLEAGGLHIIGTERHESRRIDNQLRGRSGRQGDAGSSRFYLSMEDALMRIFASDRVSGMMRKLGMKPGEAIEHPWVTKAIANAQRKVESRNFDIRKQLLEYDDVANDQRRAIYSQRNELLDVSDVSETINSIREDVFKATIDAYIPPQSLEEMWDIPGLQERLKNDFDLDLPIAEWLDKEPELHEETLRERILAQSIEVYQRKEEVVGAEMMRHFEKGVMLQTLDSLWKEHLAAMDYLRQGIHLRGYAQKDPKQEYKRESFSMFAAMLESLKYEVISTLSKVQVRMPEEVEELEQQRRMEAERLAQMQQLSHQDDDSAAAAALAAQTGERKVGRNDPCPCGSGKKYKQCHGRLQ
# Chain of Sialic acid-binding Ig-like lectin 9 (Homo sapiens) (Q9Y336 whole entry): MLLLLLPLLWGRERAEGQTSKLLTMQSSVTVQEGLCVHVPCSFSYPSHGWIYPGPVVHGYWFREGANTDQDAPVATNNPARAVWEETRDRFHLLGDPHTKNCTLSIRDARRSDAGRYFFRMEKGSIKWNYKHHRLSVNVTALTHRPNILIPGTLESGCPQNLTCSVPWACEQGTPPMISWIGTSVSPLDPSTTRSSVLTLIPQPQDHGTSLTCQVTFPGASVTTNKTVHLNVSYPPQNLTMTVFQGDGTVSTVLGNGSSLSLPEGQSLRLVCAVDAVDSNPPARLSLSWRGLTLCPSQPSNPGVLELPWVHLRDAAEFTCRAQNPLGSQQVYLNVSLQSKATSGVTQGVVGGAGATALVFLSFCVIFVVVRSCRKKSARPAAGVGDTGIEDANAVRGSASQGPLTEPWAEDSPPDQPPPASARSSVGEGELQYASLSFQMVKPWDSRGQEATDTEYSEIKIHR
Compound,Percent Effect [1] [%],Percent Effect [2] [%],Percent Effect [3] [%],Percent Effect [4] [%],Percent Effect [5] [%],Percent Effect [6] [%],Percent Effect [7] [%],Percent Effect [8] [%],Percent Effect [9] [%],Percent Effect [10] [%],Percent Effect [11] [%]
Cc1cn(CC(=O)NC2CCN(S(C)(=O)=O)CC2)c2ccccc12,-4.19,0,0.231,-6.08,-2.44,1.74,3.18,0.23,2.15,8.64,-4.9
Cc1nc(CN2CCC(N(C)Cc3noc(C(C)C)n3)C2)cs1 (stereo unspecified),1.43,-24.7,-8.83,5.3,-5.68,-4.54,19,26,4.3,2.5,-4.7
O=S(=O)(c1ccccc1)N1CCCN(CCCn2ccnc2)CC1,-1.12,0,-5.54,24.8,5.38,-0.248,3.35,-7.92,2.15,3.7,-12.2
Cn1ccnc1CN1CCN(CC(O)c2ccc(F)c(F)c2)CC1 (stereo unspecified),-8.39,10.4,-6.83,-0.647,-6.93,1.42,0.507,29.6,0,-2.44,-2.48
O=C(CO[C@@H]1CC[C@H]2[C@H]1OCCN2CC1CCOCC1)N1CCCC1,-4.19,0,2.42,-1.24,-3.12,2.08,11.1,2.51,8.91,8.54,1.37
Cc1noc(C2CCC3(CCN(C(=O)c4c(C)noc4C)CC3)O2)n1 (stereo unspecified),-6.54,2.7,-4.63,17.5,7.53,-6.2,0.0858,5.82,-4.3,11.1,-1.92
NC(=O)c1nnn(-c2ccc(Br)cc2)n1,-5.42,18.2,-6.83,-10.8,7.59,3.23,11.5,17.2,5.29,6.41,-9.19
COC[C@H]1CCC[C@]12CN(C(=O)NCc1ccccc1)CCO2,-5,20,-4.55,9.51,2.75,-7.22,13.5,2.52,3.17,10.3,-9.21
CCn1cnnc1CNC(=O)c1cc(Cl)ccc1O,-2.03,8.86,6.87,-0.716,-5.44,-7.1,17,11.3,5.21,-15.2,-14
c1ccc(-c2nc(CNC3CCc4ncnn4C3)co2)cc1 (stereo unspecified),-6.67,20.8,-3.92,12.6,7.68,-3.92,3.21,9.63,8.74,19.5,-7.68
COc1ccc(CNC(=O)N(Cc2ccc(F)cc2F)C2CC2)cn1,-6.72,15.2,-2.76,9.29,5.95,-0.76,0.737,8.63,3.45,21.5,-7.42
c1ccc(-c2noc(CN3CCOC(Cn4cccn4)C3)n2)nc1 (stereo unspecified),-0.328,0,4.78,8.36,0.188,-1.53,3.51,6.16,-0.49,-2.44,4.99
O=C(CSc1ccccc1Cl)NS(=O)(=O)c1ccc2c(c1)OCCO2,-4.83,-21.1,27.8,4.23,1.69,-1.15,9.69,4.4,-15.2,-12.2,-10.3
CCc1ccccc1C(=O)N1CCN(S(C)(=O)=O)[C@@H](C)C1,2.08,2.74,0.603,7.54,5.09,3.18,8.34,-4.78,1.07,0,-1.37
CCOC(=O)c1c(NC(=O)CN2CCN(C(C)=O)CC2)sc2c1CCC2,-3.66,7.89,9.52,4.99,-0.0974,-1.18,7,-11.1,4.25,13,-4.6
Cc1nn(C)c(C)c1C(=O)N1CCOCC1CC(=O)c1ccco1 (stereo unspecified),-2.08,0,5.49,5.37,4.19,-8.28,-0.0959,-9.68,0,7.79,-0.43
Cc1ccc(N2CCCN(C(=O)CC3CCCO3)CC2)nn1 (stereo unspecified),-2.51,21.6,-11.8,5.27,3.87,-8.82,14.8,7.13,-1.48,18.5,-9.23
CCc1nccc(CN2CCCC(c3nn(C)c(=O)n3CC)C2)n1 (stereo unspecified),-3.27,8.11,-2.62,37.3,2.64,8.19,-1.63,2.84,4.3,13.6,-3.17
Cc1ccc(CC(=O)N2CCOC(c3nc(C)n[nH]3)C2)cn1 (stereo unspecified),-3.84,20.8,-6.18,28.2,3.79,5.74,5.96,-6.79,6.32,12.8,-3.82
Cc1cccc(OCCC(=O)N(C)CCC#N)c1C,-4.33,2.63,12.1,7.74,-5.16,-5.92,23.1,9.14,4.25,10.4,-5.59
Cc1cc(C)n(CC(C)CNC(=O)[C@@H](C)NC(=O)OC(C)(C)C)n1 (stereo partly specified),-2.44,7.89,3.79,1.85,0.487,-5.92,17.7,-12.5,4.25,13,-2.31
